Results on one sequence are retold here after article PMC7862700, “An all-to-all approach to the identification of sequence-specific readers for epigenetic DNA modifications on cytosine”.

Common to all, as to experiment: DAPPL (digital affinity profiling via proximity ligation, sequencing); 10 mM Tris-HCl pH 7.5, 50 mM NaCl, 1 mM DTT, 4% glycerol, room temperature, 30 min; GST-TFs on glutathione beads, 16-mer random dsDNA library, 0.1% formaldehyde crosslink after washing; high values mean tight binding
Common to all, as to conditions: protein: recombinant; tags: N-terminal GST; dsDNA, one strand shown

For one experiment, the target named is T1, ELK1 (Homo sapiens, UniProt P19419 1-428).
T1 sequence: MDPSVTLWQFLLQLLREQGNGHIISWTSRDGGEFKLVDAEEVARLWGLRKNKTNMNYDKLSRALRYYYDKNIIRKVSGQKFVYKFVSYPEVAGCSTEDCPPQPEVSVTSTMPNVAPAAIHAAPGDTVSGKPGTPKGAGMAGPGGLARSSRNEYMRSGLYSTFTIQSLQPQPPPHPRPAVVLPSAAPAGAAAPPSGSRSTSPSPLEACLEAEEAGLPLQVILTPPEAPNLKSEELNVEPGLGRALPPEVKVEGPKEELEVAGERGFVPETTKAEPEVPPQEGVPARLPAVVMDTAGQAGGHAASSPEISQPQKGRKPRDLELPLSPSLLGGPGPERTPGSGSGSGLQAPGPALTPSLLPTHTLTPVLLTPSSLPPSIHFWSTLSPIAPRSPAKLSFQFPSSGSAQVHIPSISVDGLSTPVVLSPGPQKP
In a few lines:
(§1)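 The binding signal reported is, for every hexamer, its read frequency for a factor over its read frequency for the tag-only sample. Reads came from pools of yeast-expressed, GST-fused human transcription factors on glutathione beads, barcoded with DNA and mixed with that sample, which were incubated with 200 nmole of a random double-stranded 16-mer DNA library in Tris/NaCl/DTT/glycerol buffer at room temperature for 30 min. After washing, the pools were crosslinked with 0.1% formaldehyde, proximity-ligated with BsaI/T4 ligase for 1 h at 37 °C, PCR-amplified and sequenced on an Illumina NextSeq500.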

For another experiment, the target named is T2, GABPA (Homo sapiens, UniProt Q06546 1-454).
T2 sequence: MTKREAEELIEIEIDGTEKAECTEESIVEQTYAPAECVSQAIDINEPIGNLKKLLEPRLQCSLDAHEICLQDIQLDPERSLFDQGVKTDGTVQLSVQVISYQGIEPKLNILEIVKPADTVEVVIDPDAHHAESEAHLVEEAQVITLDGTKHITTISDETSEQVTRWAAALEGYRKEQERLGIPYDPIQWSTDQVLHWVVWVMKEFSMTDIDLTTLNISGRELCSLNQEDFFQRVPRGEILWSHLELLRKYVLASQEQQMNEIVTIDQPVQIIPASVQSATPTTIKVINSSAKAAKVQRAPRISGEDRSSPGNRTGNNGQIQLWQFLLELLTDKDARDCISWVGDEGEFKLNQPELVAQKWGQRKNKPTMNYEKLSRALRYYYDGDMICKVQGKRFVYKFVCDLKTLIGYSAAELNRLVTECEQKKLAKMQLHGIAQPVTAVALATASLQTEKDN
In a few lines: as §1

The target in the next experiment is T3, ERG (Homo sapiens, UniProt P11308 1-479).
T3 sequence: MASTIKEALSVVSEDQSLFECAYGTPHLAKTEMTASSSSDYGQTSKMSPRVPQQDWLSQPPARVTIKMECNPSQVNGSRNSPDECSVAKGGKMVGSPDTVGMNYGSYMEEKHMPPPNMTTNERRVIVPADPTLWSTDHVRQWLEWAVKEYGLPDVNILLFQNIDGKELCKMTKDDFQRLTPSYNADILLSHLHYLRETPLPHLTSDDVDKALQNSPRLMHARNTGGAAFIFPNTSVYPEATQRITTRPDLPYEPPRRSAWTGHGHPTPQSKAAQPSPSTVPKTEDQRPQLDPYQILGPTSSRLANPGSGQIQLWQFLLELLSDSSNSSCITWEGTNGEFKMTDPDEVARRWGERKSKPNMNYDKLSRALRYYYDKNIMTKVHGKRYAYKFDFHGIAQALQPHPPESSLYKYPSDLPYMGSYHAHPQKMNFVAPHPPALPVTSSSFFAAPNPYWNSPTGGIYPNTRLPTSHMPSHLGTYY
The procedure, abridged:
as §1

A further experiment has as its target T4, EHF (Homo sapiens, UniProt Q9NZC4 1-300).
T4 sequence: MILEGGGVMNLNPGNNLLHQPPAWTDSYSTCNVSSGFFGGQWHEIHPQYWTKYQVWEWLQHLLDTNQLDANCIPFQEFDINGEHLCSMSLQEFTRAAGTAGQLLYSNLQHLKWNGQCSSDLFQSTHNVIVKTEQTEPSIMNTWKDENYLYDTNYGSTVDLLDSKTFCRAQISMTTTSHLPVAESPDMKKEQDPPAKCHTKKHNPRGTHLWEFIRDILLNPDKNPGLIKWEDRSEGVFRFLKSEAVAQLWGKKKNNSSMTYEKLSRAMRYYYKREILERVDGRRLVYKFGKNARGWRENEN
The procedure, abridged:
as §1

The target of a further experiment is T5, FEV (Homo sapiens, UniProt Q99581 1-238).
T5 sequence: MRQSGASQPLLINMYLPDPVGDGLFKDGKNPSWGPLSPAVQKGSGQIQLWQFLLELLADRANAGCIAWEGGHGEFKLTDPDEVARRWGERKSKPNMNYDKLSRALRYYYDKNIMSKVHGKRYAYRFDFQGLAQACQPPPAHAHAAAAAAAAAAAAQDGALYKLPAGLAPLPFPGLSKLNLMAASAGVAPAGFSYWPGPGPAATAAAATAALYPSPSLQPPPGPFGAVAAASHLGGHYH
The procedure, abridged:
as §1

The target of another experiment is ETV5 (Homo sapiens, UniProt P41161 1-510). The procedure, abridged:
as §1

In another experiment the target is ELF4 (Homo sapiens, UniProt Q99607 1-663). In a few lines: as §1
Chain of ELF4 (Q99607 whole entry): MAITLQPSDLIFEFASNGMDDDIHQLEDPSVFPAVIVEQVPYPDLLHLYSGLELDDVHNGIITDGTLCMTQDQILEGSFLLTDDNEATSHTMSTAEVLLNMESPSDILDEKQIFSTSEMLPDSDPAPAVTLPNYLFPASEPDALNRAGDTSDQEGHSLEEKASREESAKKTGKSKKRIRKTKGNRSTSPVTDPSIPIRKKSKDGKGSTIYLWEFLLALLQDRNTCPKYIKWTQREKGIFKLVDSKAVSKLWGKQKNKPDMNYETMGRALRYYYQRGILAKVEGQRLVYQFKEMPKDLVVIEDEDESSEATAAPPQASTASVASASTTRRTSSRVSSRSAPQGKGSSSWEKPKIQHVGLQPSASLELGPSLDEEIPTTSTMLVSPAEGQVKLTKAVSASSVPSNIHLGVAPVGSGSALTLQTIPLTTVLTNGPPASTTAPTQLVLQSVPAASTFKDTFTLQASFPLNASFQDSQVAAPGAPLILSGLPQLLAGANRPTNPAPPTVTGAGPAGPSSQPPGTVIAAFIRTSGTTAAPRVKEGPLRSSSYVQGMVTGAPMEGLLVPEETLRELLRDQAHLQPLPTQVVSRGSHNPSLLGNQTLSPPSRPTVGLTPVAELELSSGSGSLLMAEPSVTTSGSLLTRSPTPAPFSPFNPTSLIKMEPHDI
In a further experiment the target is T6, ELK4 (Homo sapiens, UniProt P28324-2 1-405).
T6 sequence: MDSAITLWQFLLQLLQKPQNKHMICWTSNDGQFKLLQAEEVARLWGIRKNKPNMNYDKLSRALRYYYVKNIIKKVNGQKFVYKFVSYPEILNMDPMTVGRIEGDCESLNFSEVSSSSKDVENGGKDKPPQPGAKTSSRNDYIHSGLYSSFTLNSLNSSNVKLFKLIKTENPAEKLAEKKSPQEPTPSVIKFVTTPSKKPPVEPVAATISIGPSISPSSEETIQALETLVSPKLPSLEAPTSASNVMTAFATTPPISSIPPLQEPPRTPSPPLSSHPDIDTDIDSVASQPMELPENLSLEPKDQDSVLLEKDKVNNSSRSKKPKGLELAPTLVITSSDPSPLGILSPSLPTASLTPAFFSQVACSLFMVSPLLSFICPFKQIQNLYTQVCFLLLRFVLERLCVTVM
The procedure, abridged:
as §1

A further experiment deals with T7, ETV2 (Homo sapiens, UniProt O00321 1-342).
T7 sequence: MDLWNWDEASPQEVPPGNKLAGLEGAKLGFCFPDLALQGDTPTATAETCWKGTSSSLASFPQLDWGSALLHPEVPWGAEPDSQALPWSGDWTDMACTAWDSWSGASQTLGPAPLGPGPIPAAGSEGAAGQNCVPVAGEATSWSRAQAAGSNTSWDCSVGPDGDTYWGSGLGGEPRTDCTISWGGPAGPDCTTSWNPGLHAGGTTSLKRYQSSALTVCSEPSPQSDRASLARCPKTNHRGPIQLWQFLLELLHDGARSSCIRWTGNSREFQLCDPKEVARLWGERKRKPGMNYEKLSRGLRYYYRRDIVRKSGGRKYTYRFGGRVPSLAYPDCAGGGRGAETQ
The procedure, abridged: as §1

The target of a further experiment is ETV1 (Homo sapiens, UniProt P50549 1-477). In a few lines: as §1
Chain of ETV1 (P50549 whole entry): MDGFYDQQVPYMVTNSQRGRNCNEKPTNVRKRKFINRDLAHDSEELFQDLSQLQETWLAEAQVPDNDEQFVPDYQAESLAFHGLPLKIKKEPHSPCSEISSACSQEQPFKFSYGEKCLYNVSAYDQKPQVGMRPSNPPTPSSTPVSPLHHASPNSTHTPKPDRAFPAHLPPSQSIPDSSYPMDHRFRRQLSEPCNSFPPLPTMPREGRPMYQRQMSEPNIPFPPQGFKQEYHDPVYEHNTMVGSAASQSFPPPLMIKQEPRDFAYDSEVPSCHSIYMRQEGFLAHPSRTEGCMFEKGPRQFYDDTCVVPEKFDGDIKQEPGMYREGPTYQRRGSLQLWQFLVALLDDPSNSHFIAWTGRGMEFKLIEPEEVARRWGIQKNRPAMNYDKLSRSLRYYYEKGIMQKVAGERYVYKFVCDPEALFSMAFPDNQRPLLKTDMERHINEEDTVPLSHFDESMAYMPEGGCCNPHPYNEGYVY
The target of another experiment is T8, ERF (Homo sapiens, UniProt P50548 1-548).
T8 sequence: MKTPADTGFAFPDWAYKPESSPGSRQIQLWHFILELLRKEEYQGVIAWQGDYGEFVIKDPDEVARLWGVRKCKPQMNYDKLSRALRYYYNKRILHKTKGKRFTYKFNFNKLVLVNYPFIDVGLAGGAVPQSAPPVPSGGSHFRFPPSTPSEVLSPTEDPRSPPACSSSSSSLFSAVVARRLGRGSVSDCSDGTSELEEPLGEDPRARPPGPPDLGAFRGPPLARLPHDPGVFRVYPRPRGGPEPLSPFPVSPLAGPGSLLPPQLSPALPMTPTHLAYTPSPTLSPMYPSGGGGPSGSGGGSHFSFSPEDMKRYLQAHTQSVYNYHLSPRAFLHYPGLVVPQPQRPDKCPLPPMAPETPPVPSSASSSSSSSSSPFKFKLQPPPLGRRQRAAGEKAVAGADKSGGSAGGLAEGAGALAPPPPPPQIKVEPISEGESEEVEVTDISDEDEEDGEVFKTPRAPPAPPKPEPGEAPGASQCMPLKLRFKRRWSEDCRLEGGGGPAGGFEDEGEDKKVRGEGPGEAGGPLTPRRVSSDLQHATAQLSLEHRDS
In a few lines: as §1

In a further experiment the target is T9, ETV3L (Homo sapiens, UniProt Q6ZN32 1-361).
T9 sequence: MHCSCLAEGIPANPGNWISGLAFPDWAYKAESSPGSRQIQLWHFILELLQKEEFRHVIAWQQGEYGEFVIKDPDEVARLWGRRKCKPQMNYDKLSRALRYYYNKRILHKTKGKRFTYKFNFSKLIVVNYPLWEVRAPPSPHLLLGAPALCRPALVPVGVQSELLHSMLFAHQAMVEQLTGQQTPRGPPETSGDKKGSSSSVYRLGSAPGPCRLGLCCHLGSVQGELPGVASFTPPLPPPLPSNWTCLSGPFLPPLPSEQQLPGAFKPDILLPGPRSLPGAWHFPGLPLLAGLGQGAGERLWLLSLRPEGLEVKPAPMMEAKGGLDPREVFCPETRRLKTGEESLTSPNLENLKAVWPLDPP
In a few lines:
as §1

The target of a further experiment is T10, ETS2 (Homo sapiens, UniProt P15036 1-469).
T10 sequence: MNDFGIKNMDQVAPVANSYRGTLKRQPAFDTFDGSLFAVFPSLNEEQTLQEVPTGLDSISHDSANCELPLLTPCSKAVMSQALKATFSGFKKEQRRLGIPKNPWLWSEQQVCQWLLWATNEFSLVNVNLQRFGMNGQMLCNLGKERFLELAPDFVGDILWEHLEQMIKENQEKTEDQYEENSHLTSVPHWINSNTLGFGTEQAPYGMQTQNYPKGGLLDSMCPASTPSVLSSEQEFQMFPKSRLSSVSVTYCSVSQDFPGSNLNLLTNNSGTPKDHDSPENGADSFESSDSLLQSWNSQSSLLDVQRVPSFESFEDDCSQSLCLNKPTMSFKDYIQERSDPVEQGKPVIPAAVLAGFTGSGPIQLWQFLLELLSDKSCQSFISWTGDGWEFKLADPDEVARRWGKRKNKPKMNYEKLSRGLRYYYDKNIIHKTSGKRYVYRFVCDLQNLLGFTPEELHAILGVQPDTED
In a few lines: as §1

In another experiment the target is T11, SPDEF (Homo sapiens, UniProt O95238 1-335).
T11 sequence: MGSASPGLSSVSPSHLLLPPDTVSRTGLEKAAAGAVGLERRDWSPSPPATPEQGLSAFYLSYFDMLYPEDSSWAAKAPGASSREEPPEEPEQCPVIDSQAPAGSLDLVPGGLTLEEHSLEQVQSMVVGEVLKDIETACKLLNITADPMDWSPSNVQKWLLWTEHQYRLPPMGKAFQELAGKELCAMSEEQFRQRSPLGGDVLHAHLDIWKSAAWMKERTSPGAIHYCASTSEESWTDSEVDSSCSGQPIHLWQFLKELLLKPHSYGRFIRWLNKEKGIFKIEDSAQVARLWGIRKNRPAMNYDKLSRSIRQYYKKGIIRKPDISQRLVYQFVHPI
In a few lines: as §1

The target in another experiment is T12, ETV7 (Homo sapiens, UniProt Q9Y603 1-341).
T12 sequence: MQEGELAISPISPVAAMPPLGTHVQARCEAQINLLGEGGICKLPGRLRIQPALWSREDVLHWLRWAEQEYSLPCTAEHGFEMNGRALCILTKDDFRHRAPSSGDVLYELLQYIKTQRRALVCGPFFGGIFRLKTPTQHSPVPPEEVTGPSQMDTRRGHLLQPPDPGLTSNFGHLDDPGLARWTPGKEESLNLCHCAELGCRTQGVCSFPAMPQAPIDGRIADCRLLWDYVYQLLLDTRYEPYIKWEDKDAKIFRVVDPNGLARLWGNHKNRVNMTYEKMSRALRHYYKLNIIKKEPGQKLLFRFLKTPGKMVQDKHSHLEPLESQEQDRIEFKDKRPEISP
In a few lines: as §1

The next experiment has as its target T13, ETV3 (Homo sapiens, UniProt P41162-2 1-143).
T13 sequence: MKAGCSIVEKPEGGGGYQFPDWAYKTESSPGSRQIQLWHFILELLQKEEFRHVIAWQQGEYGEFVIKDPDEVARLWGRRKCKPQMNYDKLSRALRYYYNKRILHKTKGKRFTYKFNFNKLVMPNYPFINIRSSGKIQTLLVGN
In a few lines:
as §1

Chain of ETV5 (P41161 whole entry): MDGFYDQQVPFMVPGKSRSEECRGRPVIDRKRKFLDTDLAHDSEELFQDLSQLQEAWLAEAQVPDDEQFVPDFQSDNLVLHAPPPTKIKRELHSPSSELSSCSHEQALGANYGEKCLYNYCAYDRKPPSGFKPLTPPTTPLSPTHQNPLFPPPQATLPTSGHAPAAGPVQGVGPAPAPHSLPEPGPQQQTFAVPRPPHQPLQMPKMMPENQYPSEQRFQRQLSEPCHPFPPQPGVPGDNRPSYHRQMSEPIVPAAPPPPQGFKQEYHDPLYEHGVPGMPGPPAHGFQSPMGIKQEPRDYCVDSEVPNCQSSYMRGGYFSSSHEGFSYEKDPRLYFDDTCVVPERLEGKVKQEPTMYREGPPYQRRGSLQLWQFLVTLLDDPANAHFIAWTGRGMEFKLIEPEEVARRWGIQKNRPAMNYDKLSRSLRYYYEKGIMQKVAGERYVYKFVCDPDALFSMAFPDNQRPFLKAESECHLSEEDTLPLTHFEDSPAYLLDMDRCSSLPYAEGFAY

In the case of TAGGGC, the binding signal with ELK1 is 1.07 fold enrichment (6-mer frequency, TF over GST control); with GABPA it was 1.01 fold enrichment (6-mer frequency, TF over GST control); with ERG, 1.01 fold enrichment (6-mer frequency, TF over GST control); with EHF, 1.18 fold enrichment (6-mer frequency, TF over GST control); in the experiment with FEV, 1.06 fold enrichment (6-mer frequency, TF over GST control); with ETV5 it was 1.03 fold enrichment (6-mer frequency, TF over GST control). Further, the binding signal in the experiment with ELF4 is 1.03 fold enrichment (6-mer frequency, TF over GST control); with ELK4, 1.02 fold enrichment (6-mer frequency, TF over GST control); with ETV2, 1.12 fold enrichment (6-mer frequency, TF over GST control); with ETV1, 1.06 fold enrichment (6-mer frequency, TF over GST control); with ERF, 1.09 fold enrichment (6-mer frequency, TF over GST control); with ETV3L, 1.04 fold enrichment (6-mer frequency, TF over GST control). Besides, the binding signal in the experiment with ETS2 is 1.06 fold enrichment (6-mer frequency, TF over GST control); in the experiment with SPDEF, 1.01 fold enrichment (6-mer frequency, TF over GST control); with ETV7 it was 1.07 fold enrichment (6-mer frequency, TF over GST control); with ETV3, 1.03 fold enrichment (6-mer frequency, TF over GST control).
